# Reference: PubChem BioAssay (NCI)
# This is part of a sample that, as a whole, favours compounds with a hit. Of some 79,000 tested, about 15% had one in any assay. Values without a mark were called inactive. Activity calls are given as the source filed them. No stated cut-off is given here; in the data, active means growth inhibition above about 70%; inactive means the rest.
# Assays:
# [1] = NCI Yeast Anticancer Drug Screen. Data for the rad52 strain (AID 147);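 further: 0% = growth of vehicle-treated control cultures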; conditions: S. cerevisiae rad52 mutant growth inhibition, hits give high values
# Procedure, shortened: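 DNA repair-defective yeast; compound exposure; growth scored against vehicle controls.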
# [2] = NCI Yeast Anticancer Drug Screen. Data for the wt1 strain (AID 149);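 further: 0% = growth of vehicle-treated wt1 cultures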; conditions: S. cerevisiae wt1 strain (SPY 50644) growth inhibition, hits give high values
# Procedure, shortened: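 Readout: yeast growth inhibition, normalised to vehicle controls, in the wt1 strain exposed to test compounds.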
# [3] = NCI Yeast Anticancer Drug Screen. Data for the rad50EPP+ strain (AID 151);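 further: 0% = growth of vehicle-treated control cultures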; conditions: S. cerevisiae rad50 mutant strain, hits give high values
# Procedure, shortened: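 rad50EPP+ yeast treated with test compounds. Readout: growth vs vehicle control.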
# [4] = NCI Yeast Anticancer Drug Screen. Data for the mgt1 strain (AID 153); conditions: S. cerevisiae mgt1 mutant growth inhibition, hits give high values
# Procedure, shortened: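 Growth inhibition relative to vehicle controls was scored for the mgt1 yeast strain after compound exposure.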
# [5] = NCI Yeast Anticancer Drug Screen. Data for the rad50 strain (AID 155);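 further: 0% = growth of vehicle-only cultures of the same strain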; conditions: S. cerevisiae rad50 strain growth inhibition, hits give high values
# Procedure, shortened: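 Compounds were tested on a yeast strain with an engineered DNA damage repair alteration; the reported value is growth inhibition normalised to vehicle treatment.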
# [6] = NCI Yeast Anticancer Drug Screen. Data for the mec2-1 strain (AID 157); conditions: S. cerevisiae mec2-1 strain, hits give high values
# Procedure, shortened: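 Growth inhibition is read against vehicle-treated controls after compound exposure of the mec2-1 yeast strain, which is defective in DNA damage repair or cell cycle control.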
# [7] = NCI Yeast Anticancer Drug Screen. Data for the rad14 strain (AID 159);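 further: 0% = growth of vehicle-treated control cultures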; conditions: S. cerevisiae rad14 strain growth inhibition, hits give high values
# Procedure, shortened: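 Compound-treated yeast with a defined DNA-repair lesion; growth inhibition normalised to vehicle-treated cultures.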
# [8] = NCI Yeast Anticancer Drug Screen. Data for the sgs1 mgt1 strain (AID 161);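 further: 0% = growth of cultures given vehicle only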; conditions: S. cerevisiae sgs1 mgt1 strain, hits give high values
# Procedure, shortened: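 This yeast growth screen uses a strain with defined DNA-repair lesions; compound-treated growth is compared with vehicle-treated growth.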
# [9] = NCI Yeast Anticancer Drug Screen. Data for the CLN2oe strain (AID 163);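 further: 0% = growth of vehicle-only control cultures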; conditions: S. cerevisiae CLN2oe strain, hits give high values
# Procedure, shortened: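 Compound-treated yeast; growth vs vehicle ctrl = % inhibition. Genetically altered strain (cell-cycle control).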
# [10] = NCI Yeast Anticancer Drug Screen. Data for the cln2 rad14 strain (AID 165);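 further: 0% = growth equal to vehicle treated cultures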; conditions: S. cerevisiae cln2 rad14 strain, hits give high values
# Procedure, shortened: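 Growth inhibition, relative to vehicle-treated controls, is the read-out. The test organism is a yeast strain with defined genetic alterations, cln2 rad14.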
# [11] = NCI Yeast Anticancer Drug Screen. Data for the bub3 strain (AID 167); conditions: S. cerevisiae bub3 mutant strain, hits give high values
# Procedure, shortened: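 Growth of a checkpoint-deficient yeast mutant is measured after compound exposure. Values represent inhibition relative to vehicle.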
# [12] = NCI Yeast Anticancer Drug Screen. Data for the wt2 strain (AID 169);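 further: 0% = growth of vehicle-treated yeast cultures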; conditions: S. cerevisiae wt2 strain growth inhibition, hits give high values
# Procedure, shortened: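 Compound exposure of yeast; growth compared with vehicle controls; inhibition reported.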
# [13] = NCI Yeast Anticancer Drug Screen. Data for the mlh1 strain (AID 171);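 further: 0% = growth of vehicle-treated control cultures of the same strain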; conditions: S. cerevisiae mlh1 strain growth inhibition, hits give high values
# Procedure, shortened: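 Compounds are applied to a genetically altered yeast strain, and its growth is compared with that of vehicle-treated cultures to give percent inhibition.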
# [14] = NCI Yeast Anticancer Drug Screen. Data for the sgs1 strain (AID 173);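 further: 0% = growth of vehicle-only control cultures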; conditions: S. cerevisiae sgs1 mutant, hits give high values
# Procedure, shortened: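 Compounds applied to genetically altered yeast; growth compared with vehicle-treated cultures to give % inhibition.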
# [15] = NCI Yeast Anticancer Drug Screen. Data for the mlh1 rad18 strain (AID 175); conditions: S. cerevisiae mlh1 rad18 strain growth inhibition, hits give high values
# Procedure, shortened: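 Cells of a genetically altered yeast strain, deficient in DNA damage repair, were treated with compound. Their growth was then compared with that of vehicle-treated cultures to give inhibition.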
# [16] = NCI Yeast Anticancer Drug Screen. Data for the rad18 strain (AID 177); conditions: S. cerevisiae rad18 mutant growth inhibition, hits give high values
# Procedure, shortened: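 Compounds are applied to a repair-deficient yeast strain, and growth is compared with that of vehicle-treated cultures to give percent inhibition.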
# [17] = at 5.0 µM (retest, dose inferred, filed as 0.5)
# [18] = at 50.0 µM (retest, dose inferred, filed as 5.0)
smiles,measurement,setting,value
CC(C)/C(Cl)=N\OC(=O)Nc1ccc(F)cc1,growth inhibition,[1]; at 1.2 µM,3%
same,growth inhibition,[1]; at 3.7 µM,6%
same,growth inhibition,[1]; at 11.0 µM,11%
same,growth inhibition,[1]; at 33.0 µM,20%
same,growth inhibition,[1]; at 100.0 µM,78% (active)
same,growth inhibition,[2]; at 1.2 µM,2%
same,growth inhibition,[2]; at 3.7 µM,-1%
same,growth inhibition,[2]; at 11.0 µM,-3%
same,growth inhibition,[2]; at 33.0 µM,-5%
same,growth inhibition,[2]; at 100.0 µM,-3%
same,growth inhibition,[3]; at 1.2 µM,1%
same,growth inhibition,[3]; at 3.7 µM,11%
same,growth inhibition,[3]; at 11.0 µM,24%
same,growth inhibition,[3]; at 33.0 µM,57%
same,growth inhibition,[3]; at 100.0 µM,98% (active)
same,growth inhibition,[4]; at 1.2 µM,3%
same,growth inhibition,[4]; at 3.7 µM,0%
same,growth inhibition,[4]; at 11.0 µM,6%
same,growth inhibition,[4]; at 33.0 µM,78% (active)
same,growth inhibition,[4]; at 100.0 µM,99% (active)
same,growth inhibition,[5]; at 1.2 µM,5%
same,growth inhibition,[5]; at 3.7 µM,10%
same,growth inhibition,[5]; [17],24%
same,growth inhibition,[5]; at 11.0 µM,12%
same,growth inhibition,[5]; at 33.0 µM,23%
same,growth inhibition,[5]; [18],48%
same,growth inhibition,[5]; at 50.0 µM,10.7%
same,growth inhibition,[5]; at 100.0 µM,81% (active)
same,growth inhibition,[6]; at 1.2 µM,6%
same,growth inhibition,[6]; at 3.7 µM,10%
same,growth inhibition,[6]; [17],35%
same,growth inhibition,[6]; at 11.0 µM,13%
same,growth inhibition,[6]; at 33.0 µM,23%
same,growth inhibition,[6]; [18],63%
same,growth inhibition,[6]; at 50.0 µM,34%
same,growth inhibition,[6]; at 100.0 µM,95% (active)
same,growth inhibition,[7]; at 1.2 µM,4%
same,growth inhibition,[7]; at 3.7 µM,8%
same,growth inhibition,[7]; at 11.0 µM,11%
same,growth inhibition,[7]; at 33.0 µM,13%
same,growth inhibition,[7]; at 100.0 µM,69%
same,growth inhibition,[8]; [17],26%
same,growth inhibition,[8]; [18],86% (active)
same,growth inhibition,[8]; at 50.0 µM,88.7% (active)
same,growth inhibition,[9]; at 1.2 µM,12%
same,growth inhibition,[9]; at 3.7 µM,16%
same,growth inhibition,[9]; at 11.0 µM,15%
same,growth inhibition,[9]; at 33.0 µM,14%
same,growth inhibition,[9]; at 100.0 µM,15%
same,growth inhibition,[10]; [17],27%
same,growth inhibition,[10]; [18],29%
same,growth inhibition,[10]; at 50.0 µM,38.8%
same,growth inhibition,[11]; at 1.2 µM,13%
same,growth inhibition,[11]; at 3.7 µM,22%
same,growth inhibition,[11]; [17],52%
same,growth inhibition,[11]; at 11.0 µM,32%
same,growth inhibition,[11]; at 33.0 µM,45%
same,growth inhibition,[11]; [18],83% (active)
same,growth inhibition,[11]; at 50.0 µM,73.8% (active)
same,growth inhibition,[11]; at 100.0 µM,99% (active)
same,growth inhibition,[12]; at 1.2 µM,-1%
same,growth inhibition,[12]; at 3.7 µM,-2%
same,growth inhibition,[12]; at 11.0 µM,3%
same,growth inhibition,[12]; at 33.0 µM,86% (active)
same,growth inhibition,[12]; at 100.0 µM,99% (active)
same,growth inhibition,[13]; at 1.2 µM,1%
same,growth inhibition,[13]; at 3.7 µM,2%
same,growth inhibition,[13]; at 11.0 µM,6%
same,growth inhibition,[13]; at 33.0 µM,62%
same,growth inhibition,[13]; at 100.0 µM,98% (active)
same,growth inhibition,[14]; at 1.2 µM,-1%
same,growth inhibition,[14]; at 3.7 µM,-2%
same,growth inhibition,[14]; at 11.0 µM,13%
same,growth inhibition,[14]; at 33.0 µM,89% (active)
same,growth inhibition,[14]; at 100.0 µM,99% (active)
same,growth inhibition,[15]; [17],33%
same,growth inhibition,[15]; [18],54%
same,growth inhibition,[15]; at 50.0 µM,-41.8%
same,growth inhibition,[16]; at 1.2 µM,-1%
same,growth inhibition,[16]; at 3.7 µM,0%
same,growth inhibition,[16]; at 11.0 µM,2%
same,growth inhibition,[16]; at 33.0 µM,5%
same,growth inhibition,[16]; at 100.0 µM,56%
CC(=O)N/N=C/C(C)(C)C(C)(C)/C=N/NC(C)=O,growth inhibition,[1]; at 1.2 µM,-1%
same,growth inhibition,[1]; at 3.7 µM,-5%
same,growth inhibition,[1]; at 11.0 µM,-32%
same,growth inhibition,[1]; at 33.0 µM,38%
same,growth inhibition,[1]; at 100.0 µM,97% (active)
same,growth inhibition,[2]; at 1.2 µM,-3%
same,growth inhibition,[2]; at 3.7 µM,-5%
same,growth inhibition,[2]; at 11.0 µM,2%
same,growth inhibition,[2]; at 33.0 µM,27%
same,growth inhibition,[2]; at 100.0 µM,42%
same,growth inhibition,[3]; at 1.2 µM,-3%
same,growth inhibition,[3]; at 3.7 µM,11%
same,growth inhibition,[3]; at 11.0 µM,10%
same,growth inhibition,[3]; at 33.0 µM,18%
same,growth inhibition,[3]; at 100.0 µM,71% (active)
same,growth inhibition,[4]; at 1.2 µM,2%
same,growth inhibition,[4]; at 3.7 µM,-2%
same,growth inhibition,[4]; at 11.0 µM,-4%
same,growth inhibition,[4]; at 33.0 µM,-5%
same,growth inhibition,[4]; at 100.0 µM,6%
same,growth inhibition,[5]; at 1.2 µM,-13%
same,growth inhibition,[5]; at 3.7 µM,-6%
same,growth inhibition,[5]; [17],4%
same,growth inhibition,[5]; at 11.0 µM,16%
same,growth inhibition,[5]; at 33.0 µM,38%
same,growth inhibition,[5]; [18],51%
same,growth inhibition,[5]; at 50.0 µM,50.5%
same,growth inhibition,[5]; at 100.0 µM,98% (active)
same,growth inhibition,[6]; at 1.2 µM,5%
same,growth inhibition,[6]; at 3.7 µM,2%
same,growth inhibition,[6]; [17],4%
same,growth inhibition,[6]; at 11.0 µM,1%
same,growth inhibition,[6]; at 33.0 µM,2%
same,growth inhibition,[6]; [18],39%
same,growth inhibition,[6]; at 50.0 µM,19.2%
same,growth inhibition,[6]; at 100.0 µM,11%
same,growth inhibition,[7]; at 1.2 µM,3%
same,growth inhibition,[7]; at 3.7 µM,2%
same,growth inhibition,[7]; at 11.0 µM,7%
same,growth inhibition,[7]; at 33.0 µM,39%
same,growth inhibition,[7]; at 100.0 µM,54%
same,growth inhibition,[8]; [17],15%
same,growth inhibition,[8]; [18],78% (active)
same,growth inhibition,[8]; at 50.0 µM,70% (active)
same,growth inhibition,[9]; at 1.2 µM,9%
same,growth inhibition,[9]; at 3.7 µM,11%
same,growth inhibition,[9]; at 11.0 µM,11%
same,growth inhibition,[9]; at 33.0 µM,4%
same,growth inhibition,[9]; at 100.0 µM,17%
same,growth inhibition,[10]; [17],2%
same,growth inhibition,[10]; [18],20%
same,growth inhibition,[10]; at 50.0 µM,5.8%
same,growth inhibition,[11]; at 1.2 µM,-1%
same,growth inhibition,[11]; at 3.7 µM,-4%
same,growth inhibition,[11]; [17],0%
same,growth inhibition,[11]; at 11.0 µM,-4%
same,growth inhibition,[11]; at 33.0 µM,-7%
same,growth inhibition,[11]; [18],16%
same,growth inhibition,[11]; at 50.0 µM,35.4%
same,growth inhibition,[11]; at 100.0 µM,16%
same,growth inhibition,[12]; at 1.2 µM,-1%
same,growth inhibition,[12]; at 3.7 µM,-2%
same,growth inhibition,[12]; at 11.0 µM,7%
same,growth inhibition,[12]; at 33.0 µM,39%
same,growth inhibition,[12]; at 100.0 µM,88% (active)
same,growth inhibition,[13]; at 1.2 µM,-7%
same,growth inhibition,[13]; at 3.7 µM,-5%
same,growth inhibition,[13]; at 11.0 µM,-2%
same,growth inhibition,[13]; at 33.0 µM,19%
same,growth inhibition,[13]; at 100.0 µM,91% (active)
same,growth inhibition,[14]; at 1.2 µM,-6%
same,growth inhibition,[14]; at 3.7 µM,-8%
same,growth inhibition,[14]; at 11.0 µM,25%
same,growth inhibition,[14]; at 33.0 µM,67%
same,growth inhibition,[14]; at 100.0 µM,98% (active)
same,growth inhibition,[15]; [17],11%
same,growth inhibition,[15]; [18],82% (active)
same,growth inhibition,[15]; at 50.0 µM,59.4%
same,growth inhibition,[16]; at 1.2 µM,-10%
same,growth inhibition,[16]; at 3.7 µM,1%
same,growth inhibition,[16]; at 11.0 µM,39%
same,growth inhibition,[16]; at 33.0 µM,81% (active)
same,growth inhibition,[16]; at 100.0 µM,93% (active)
